# For some assays here: Entries with a potency or affinity are not part of this list. The list shows a part of the results. Active and inactive are the calls of the source.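 How the source made its calls, unless noted: active means GFP response above 150% of the DMSO level; inconclusive means fewer than 70 events counted for a yeast strain; inactive means the rest.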
# Experiments:
# [1] = molecular target: Cell division control protein 42 homolog (Homo sapiens) (UniProt P60953); assay: activated mutant Cdc42 GTP-binding inhibitors, dose response, biochemical, multiplex bead flow cytometry, Bodipy-FL-GTP (AID 1333;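 active means fitted half-maximal concentration within the tested dose range, moderate curve steepness, a statistically real signal drop, and little compound fluorescence or tag-binding interference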)
# [2] = molecular target: Cell division control protein 42 homolog (Homo sapiens) (UniProt P60953); assay: wildtype Cdc42 GTP-binding inhibitors, dose response, biochemical, multiplex bead flow cytometry, Bodipy-FL-GTP (AID 1334;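 active means fitted half-maximal concentration within the tested range, moderate curve steepness, significant signal drop, and little compound fluorescence or bead-linkage interference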); settings: bead-based flow cytometry, Bodipy-FL-GTP binding to GST-Cdc42; at 100 µM (top of the series) unless noted
# [3] = molecular target: GTPase HRas (Homo sapiens) (UniProt P01112); assay: inhibitors of GTP binding to wildtype Ras, dose response, biochemical, multiplex bead flow cytometry (AID 1335;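 active means fitted half-maximal concentration within 10 nM to 100 µM, steepness 0.5 to 2, significant signal drop, low assay interference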); settings: bead-based flow cytometry, Bodipy-GTP binding to GST-Ras; at 100 µM (top of the series) unless noted
# [4] = system: Ras-related protein Rab-7a (dog), GTP binding; assay: Rab7 GTP binding inhibitors, potency, dose response, biochemical, wildtype, multiplex bead flow cytometry (AID 1336; call rule not given here)
# [5] = molecular target: Ras-related C3 botulinum toxin substrate 1 (Homo sapiens) (UniProt P63000); assay: wildtype Rac1 GTP binding inhibitors, dose response, biochemical, multiplex bead flow cytometry (AID 1340;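 active means dose curve with midpoint inside tested range, moderate steepness, plateau gap beyond fit error, low compound glow and bead-link interference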); settings: GST-Rac1 beads, Bodipy-FL-GTP binding; at 100 µM (top of the series) unless noted
# [6] = molecular target: GTPase HRas (Homo sapiens) (UniProt P01112); assay: activated Ras mutant GTP binding inhibitors, dose response, biochemical, multiplex bead flow cytometry (AID 1341;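 active means dose-response curve with midpoint inside the tested range, moderate steepness, significant amplitude and little compound fluorescence or bead-attachment interference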;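 further: GST-tagged constitutively activated Ras mutant immobilized on beads and multiplexed with other GTPases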)
# [7] = RPL19A-GFP modulators, yeast TOR pathway, confirmation, cell-based, S. cerevisiae, flow cytometry, cherry picks, mother/daughter gates (AID 2270;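 active means GFP response below 50% of the DMSO control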); settings: S. cerevisiae RPL19A-GFP strain, 3 h, at 10 µM, stronger effect = lower value, 100 = same GFP as DMSO wells
# [8] = LAP4-GFP expression modulators in yeast, confirmation, cell-based, cherry picks, flow cytometry, mother/daughter gates (AID 2271;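 active means GFP response above 150% of the DMSO control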;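 further: ratio of sample to DMSO plate mean so 100% equals DMSO level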); settings: S. cerevisiae LAP4-GFP strain, 3 h, at 10 µM, stronger effect = higher value, 100 means same as DMSO control
# [9] = modulators of MEP2-GFP levels in yeast, confirmation, S. cerevisiae, flow cytometry GFP, cherry picks (AID 2272;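 active means GFP response above 150% of the DMSO control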;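 further: ratio of well signal to plate DMSO mean so 100% equals DMSO level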); settings: S. cerevisiae MEP2-GFP strain, 3 h, at 10 µM, stronger effect = higher value
# [10] = AGP1-GFP expression modulators, hit retest, confirmation, cell-based, flow cytometry, S. cerevisiae, cherry picks (AID 2273);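 further: median GFP channel fluorescence over the whole cell population gate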; settings: S. cerevisiae AGP1-GFP strain, 3 h, at 10 µM
# [11] = modulators of CIT2-GFP expression in yeast, confirmation, S. cerevisiae, GFP fusion, cherry picks, mother/daughter gates (AID 2274); settings: S. cerevisiae CIT2-GFP strain, flow cytometry, 3 h, at 10 µM, stronger effect = higher value
# [12] = compound autofluorescence in yeast s288c, dose response, artefact control for yeast TOR pathway GFP screen, s288c strain (AID 2757;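 active means fluorescence span over the dose series, or activity score, above about 33, limit read from the data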;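 further: thousands of bead-calibrated equivalent soluble fluorophore molecules from median cell fluorescence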); settings: S. cerevisiae s288c, 520 nm autofluorescence, flow cytometry, 3 h; at 33 µM; stronger effect = higher value; zero means same as solvent-only cells
# [13] = measured here: daughter cell gate
# [14] = measured here: mother cell gate
# [15] = measured here: daughter cell gate response
# [16] = measured here: mother cell gate response
# Chain of GTPase HRas (Homo sapiens) (P01112 whole entry, looked up): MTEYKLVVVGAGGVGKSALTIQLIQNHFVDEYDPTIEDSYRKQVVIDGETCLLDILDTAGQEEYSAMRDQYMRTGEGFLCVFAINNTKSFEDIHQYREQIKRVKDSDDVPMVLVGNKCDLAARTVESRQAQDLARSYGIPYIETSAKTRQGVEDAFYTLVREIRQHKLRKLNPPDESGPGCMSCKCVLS
# Chain of Cell division control protein 42 homolog (Homo sapiens) (P60953 whole entry, looked up): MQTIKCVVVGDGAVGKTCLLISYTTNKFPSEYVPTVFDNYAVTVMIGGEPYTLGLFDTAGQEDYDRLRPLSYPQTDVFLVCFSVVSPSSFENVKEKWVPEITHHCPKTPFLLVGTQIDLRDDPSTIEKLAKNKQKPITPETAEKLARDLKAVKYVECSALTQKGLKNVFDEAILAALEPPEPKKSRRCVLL
SMILES,outcome [1],"fluorescence, percent of control (lower = inhibition) [2]","GTP binding, percent of control [3]",outcome [4],"GTP binding signal, raw median fluorescence (lower = inhibition) (MCF (arbitrary fluorescence units)) [5]",outcome [6],GFP response vs DMSO [7],"GFP response vs DMSO [7, 13]","GFP response vs DMSO [7, 14]",GFP response relative to DMSO [8],"GFP response relative to DMSO [8, 15]","GFP response relative to DMSO [8, 16]",GFP response vs DMSO [9],"GFP response, % of DMSO [10]","GFP response, % of DMSO [11]","GFP response, % of DMSO [11, 13]","GFP response, % of DMSO [11, 14]",fluorescence change (kMESF span) [12]
O=C(/C=C/c1ccc(Cl)c([N+](=O)[O-])c1)c1cccnc1,inactive,30.5%,73.5%,inactive,206,inactive,91.5% (inactive),89.7%,84.1%,207% (active),192%,215%,105% (inactive),107% (inactive),86% (inactive),102%,72.8%,1.02 (inactive)
CN(C)c1ccc(/C=C/C(=O)c2cccc(Br)c2)cc1,inactive,120%,213%,inactive,225,inactive,104% (inactive),105%,104%,99.5% (inactive),97.5%,102%,112% (inactive),94% (inactive),98.8% (inactive),97.4%,98.1%,
COCCN1C(=O)/C(=C/c2ccc(N3CCCC3)cc2C)SC1=S,inactive,77.8%,104%,inactive,224,inactive,99.6% (inactive),99.1%,100%,117% (inactive),117%,116%,143% (inactive),101% (inactive),112% (inactive),112%,112%,
N=c1c(C(=O)NCc2ccco2)cc2c(=O)n3ccccc3nc2n1CCc1ccccc1,inactive,28.7%,40.3%,inactive,96.5,inactive,96.8% (inactive),96.4%,95.8%,99.2% (inactive),99.2%,90.8%,100% (inactive),97% (inactive),96.9% (inactive),95.4%,91.4%,
Clc1cccc(Cl)c1/C=N\Nc1nccs1,inactive,96.7%,151%,inactive,190,inactive,,,,,,,,,,,,
COC(=O)c1cn(CCOc2ccc(C)cc2)c2ccccc12,inactive,37%,84.4%,inactive,175,inactive,,,,,,,,,,,,
CCOC(=O)N1CCN(C(=O)CCc2ccc(S(=O)(=O)NCCc3ccccc3)cc2)CC1,inactive,48.3%,57.7%,inactive,0,inactive,99.3% (inactive),100%,97.8%,95.3% (inactive),99%,94.4%,101% (inactive),108% (inactive),100% (inactive),101%,100%,

# Reference: PubChem BioAssay
